These results are taken from PubChem BioAssay (NCATS).

Inconclusive results are not listed. The source made the active and inactive calls. Calls follow the shape of the dose curve; as a rule, active = well fitted inhibition curve with a large enough effect; inconclusive = small, poorly fitted or top-dose-only effect; inactive = no such curve, though single readings can be large or run the other way.
Potency is read from the fitted curve at half-maximal effect.

A short description of this experiment: Primary qHTS for inhibitors of nuclear receptor binding SET domain protein 2 (NSD2) in an RCH-ACV wild type WT cells (2C) (AID 1645877). Also: nearly all actives have a fitted effect of over 70% in size. As to conditions: RCH-ACV (leukaemia line) NSD2 WT (2C) viability, CellTiter-Glo, 72 h; series mostly up to 44.9 µM. An excerpt: Assay Provider: Jonathan D. Licht, MD
University of Florida College of Medicine, Gainesville, FL
Mutations in epigenetic regulators are common in relapsed pediatric acute lymphoblastic leukemia (ALL). Here, we uncovered the mechanism underlying the relapse of ALL driven by an activating mutation of the NSD2 histone methyltransferase (p.E1099K). […] Correction of this mutation restored glucocorticoid sensitivity. The transcriptional response to glucocorticoids was blocked in NSD2 mutant cells due to depressed glucocorticoid receptor (GR) levels and the failure of glucocorticoids to autoactivate GR expression. […] Pre-treatment of NSD2 p.E1099K cell lines and PDX samples with PRC2 inhibitors reversed glucocorticoid resistance in vitro and in vivo.
High-throughput drug screening of isogenic RCH-ACV cell lines was performed at the National Center for Advancing Translational Science (NCATS), National Institutes of Health as previously described (1). Briefly, isogenic RCH-ACV NSD2 p.E1099K mutant (9B) and WT cells (2C) were plated at 500 cells/well in a 1536-well plate with a 72-hour incubation with compounds prior to addition of CellTiter-Glo to assess cell viability. NCATS libraries screened include: NPC, MIPE 5.0, Kinase and NPACT. To determine compound activity in the qHTS assay, the concentration-response data for each sample was plotted and modeled by a four-parameter logistic fit yielding IC50 and efficacy (maximal response) values. The area under the curve (AUC) of the dose-response curve ensures both efficacy (magnitude of cell killing) and potency (concentration that elicits cell killing) are accounted for in the analysis of activity.
1. Tobie D Lee, Olivia W Lee, Kyle R Brimacombe, Lu Chen, Rajarshi Guha, Sabrina Lusvarghi, Bethilehem G Tebase, Carleen Klumpp-Thomas, Robert W Robey, Suresh V Ambudkar, Min Shen, Michael M Gottesman, Matthew D Hall. A High-Throughput Screen of a Library of Therapeutics Identifies Cytotoxic Substrates of P-glycoprotein. Mol Pharmacol. 2019, Nov;96(5):629-640.
(In general: In qHTS, concentration-response curves come from the screen itself.)
Take `C[C@@]12C(=O)OC(=O)[C@]1(C)[C@H]1CC[C@@H]2O1`: the Potency was 4.68 µM (active).
Regarding `NC(CC1c2ccccc2Oc2ccccc21)(C(=O)O)C1CC1C(=O)O` (stereo not given), the Potency result is “inactive”.
As to `COc1ccc(-c2oc3c(CC=C(C)C)c(OC4O[C@H](CO)[C@@H](O)[C@H](O)[C@H]4O)cc(O)c3c(=O)c2OC2O[C@@H](C)[C@H](O)[C@@H](O)[C@H]2O)cc1` (stereo not given in full), the Potency entry was “inactive”.
As to `C/C(=N\NC(=S)N1CCC1)c1ccccn1`, the Potency was 0.0093 µM (active).
As for `Cc1c(-c2cnccn2)ssc1=S`, the Potency is 13.2 µM (active).
As to `CC(C)n1ncnc1-c1cn2c(n1)-c1ccc(O[C@@H](C)C(N)=O)cc1OCC2`, the Potency was 0.934 µM (active).
On to `CCN(CC)C(=O)Cc1csc(NS(=O)(=O)c2cccc(Cl)c2C)n1`, for which the Potency result is “inactive”.
The same measure for `O=C(/C=C\n1cnc(-c2cc(C(F)(F)F)cc(C(F)(F)F)c2)n1)NNc1ccccn1`: 3.32 µM (active); for `COc1cccc2c1C(=O)c1c(O)c3c(c(O)c1C2=O)C[C@@](O)(/C(CO)=N/NC(=O)CCCCCN1C(=O)C=CC1=O)C[C@@H]3O[C@H]1C[C@H](N)[C@H](O)[C@H](C)O1`: 0.132 µM (active).
Take `CO[C@H]1/C=C\C=C(\C)C(=O)NC2=CC(=O)C(NCCN(C)C)=C(C[C@@H](C)C[C@H](OC)[C@H](O)[C@@H](C)/C=C(/C)[C@@H]1OC(N)=O)C2=O`: the Potency was 0.235 µM (active).
In the case of `C=CCNC1=C2CC(C)CC(OC)C(O)C(C)/C=C(\C)C(OC(N)=O)C(OC)/C=C/C=C(\C)C(=O)NC(=CC1=O)C2=O` (stereo not given) it was 1.32 µM (active).
Regarding `C=CC(=O)N1CC/C(=C\c2ccc(F)c([N+](=O)[O-])c2)C(=O)/C(=C/c2ccc(F)c([N+](=O)[O-])c2)C1`, the Potency is 0.059 µM (active).
`C=C1/C(=C/C=C2\CCCC3(C)[C@@H]([C@H](C)/C=C/C=C/C(O)(CC)CC)CC[C@@H]23)C[C@@H](O)C[C@@H]1O` (stereo not given in full): the Potency was 18.6 µM (active).
For the compound `COc1nc(OCc2cccc(-c3ccccc3)c2C)ccc1CNCCNC(C)=O`, the Potency is 7.42 µM (active).
In the case of `COc1cc(OC)c(/C=C/S(=O)(=O)Cc2ccc(OC)c(OP(=O)(O)O)c2)c(OC)c1`, the Potency is 0.0332 µM (active).
On to `C/C=C1\NC(=O)[C@H]2CSSCC/C=C\[C@H](CC(=O)N[C@H](C(C)C)C(=O)N2)OC(=O)[C@H](C(C)C)NC1=O`, for which the Potency is 0.0066 µM (active).
The same measure for `Cc1[nH]cnc1CN1CCN(C(=O)N[C@@H](CC(C)C)C(=O)O)[C@@H](Cc2ccccc2)C1=O`: “inactive”; for `COc1ccc(S(=O)(=O)N[C@@H](CNc2nc(C)nc(N3CCC(c4ccc5c(n4)NCCC5)CC3)c2C)C(=O)O)cc1`: “inactive”.
As for `C/C(=N\NC(=O)c1cccc(S(=O)(=O)N2CCOCC2)c1)c1cc(Cl)ccc1O`, the Potency was 2.09 µM (active).
Consider `CN(Cc1ccc(/C=C/C(=O)NO)cc1)CC12CC3CC(CC(C3)C1)C2`, for which the Potency is 0.209 µM (active).
Take `COc1ccccc1C(=O)Nc1cc2c(cc1N1CCCCC1)n(C)c(=O)n2C`: the Potency entry was “inactive”.
Consider `Cc1ccc(NC(=O)NCc2ccc3c(c2)CN(C2CCC(=O)NC2=O)C3=O)cc1Cl` (stereo not given), for which the Potency is 0.0012 µM (active).
Consider `COc1ccc(C(=O)N2CCN(C(=O)/C=C/c3ccc(Br)cc3)CC2)cc1`, for which the Potency result was “inactive”.
On to `Cc1onc(-c2ccc(F)cc2)c1COc1ccc(C(=O)N2CCS(=O)(=O)CC2)cn1`, for which the Potency result was “inactive”.
Regarding `CC1(C)OC2=C(C(=O)c3ccccc3C2=O)[C@H](NCc2ccccc2)[C@@H]1O`, the Potency was 6.61 µM (active).
In the case of `CN(C)CCN1C(=O)c2cccc3cc(NC(N)=O)cc(c23)C1=O`, the Potency is 1.86 µM (active).
For the compound `CCC(=C/[C@H](C)C/C=C/C(C)=C/[C@@H](C)C(=O)[C@@H](C)[C@H](O)[C@@H](C)C/C(C)=C/C(=O)O)/C=C/[C@@H]1OC(=O)C=C[C@@H]1C`, the Potency is 0.0042 µM (active).
Consider `C[C@H]1CNCCCN1S(=O)(=O)c1cccc2cncc(F)c12`, for which the Potency result is “inactive”.
For `O=C(Nc1ccccc1)Nc1ccc(-c2ccc(C(=O)[C@@H]3CCC[C@H]3C(=O)O)cc2)cc1`, the Potency entry is “inactive”.
For `C[C@H](NC(=O)/C(C#N)=C/c1cccc(Br)n1)c1ccccc1`, the Potency is 14.8 µM (active).
In the case of `COc1ccc2[nH]c(C(=O)N3CCC(CC(C)(C)O)CC3)cc2c1` it was “inactive”.
Regarding `O=C(NO)c1cnc(N2C[C@H]3C[C@@H]2CN3c2cc(C(F)(F)F)ccn2)nc1`, the Potency was 2.95 µM (active).
For `CC[C@@]1(O)C(=O)OCc2c1cc1n(c2=O)Cc2c-1nc1ccccc1c2CCNC(C)C`, the Potency was 0.0026 µM (active).
`CONC(=O)Nc1ccc(-c2sc3c(c2CN(C)Cc2ccccc2)c(=O)n(-c2ccccc2)c(=O)n3Cc2c(F)cccc2F)cc1`: the Potency entry is “inactive”.
The same measure for `NS(=O)(=O)c1ccc(Cc2c(-c3cccc(-c4ccccc4)c3)nn(-c3nc(C(=O)O)cs3)c2CC2CC2)cc1`: 5.25 µM (active); for `O=C(Nc1cccc(C(F)(F)F)c1)c1cccc2cc(Oc3cc(CO)ncn3)ccc12`: “inactive”; for `CC1Cc2ccccc2N1C(=O)Cc1nc(N2CCOCC2)cc(=O)[nH]1` (stereo not given): 4.68 µM (active).
Turning to `O=c1[nH]nc2c3c(cccc13)NC(CN1Cc3ccccc3C1)=N2`, the Potency is 18.6 µM (active).
The same measure for `CC1(C(=O)O)CCC2(C)CCC3(C)C(=CC(=O)C4C5(C)CCC(OC6OC(C(=O)O)C(O)C(O)C6OC6OC(C(=O)O)C(O)C(O)C6O)C(C)(C)C5CCC43C)C2C1` (stereo not given): “inactive”; for `CC(=O)N1CCN(c2ccc(NC(=O)Cc3cnc(-c4ccnc(F)c4)c(C)c3)nc2)CC1`: “inactive”.
